# From PubChem BioAssay
# Most compounds without a hit are left out; they make up all but 4.7% or so of the library.
# TRHR PAM: TRH receptor (human) allosteric enhancement | P34981 | TRHR cells, fluo-8 calcium fluorescence, EC20 TRH enhancement | hit rate 0.66% among 360,000 | enhancement, % at 2 µM; in the data active = enhancement above about 30%; note: 0% is about no effect
#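 Enhancer read-out: after compound pinning and an initial kinetic agonist-mode read, an EC20 of TRH (10 nM final) was injected and fluo-8 calcium signal (Ex 480/Em 530) followed at 1 s/cycle for 100 cycles in TRHR-expressing cells.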
# D1 antag: blocks dopamine activation of the human D1 receptor; activity change, negative = inhibition, % at 10 µM; HEK293 TREx D1 cells, calcium flux, dopamine EC80; active compounds read low; hit rate 3.2% among 360,000; P21728; in the data active = activity change below about -30%; note: % is set by controls: 0 for no effect and ±100 for the full control effect
# Target sequence (P21728 whole entry, looked up): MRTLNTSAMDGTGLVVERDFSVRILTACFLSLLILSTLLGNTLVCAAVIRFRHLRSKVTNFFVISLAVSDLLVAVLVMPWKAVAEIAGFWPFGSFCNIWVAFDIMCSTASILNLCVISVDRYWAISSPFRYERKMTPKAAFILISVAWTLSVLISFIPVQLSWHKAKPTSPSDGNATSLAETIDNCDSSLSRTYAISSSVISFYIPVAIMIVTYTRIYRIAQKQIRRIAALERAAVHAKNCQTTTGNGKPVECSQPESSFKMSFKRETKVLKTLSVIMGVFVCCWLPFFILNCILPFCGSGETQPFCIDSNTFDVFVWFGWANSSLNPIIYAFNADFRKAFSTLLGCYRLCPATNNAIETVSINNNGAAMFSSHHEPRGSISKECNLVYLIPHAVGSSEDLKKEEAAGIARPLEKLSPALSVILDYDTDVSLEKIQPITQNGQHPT
#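 Tetracycline-induced HEK293 T-REx cells with force-coupled D1 receptor were loaded with a no-wash calcium dye. Compound was added after a 10 s baseline and read kinetically for 180 s; EC80 dopamine was then added and calcium flux followed another 180 s.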
# TRHR ag: agonists of human TRH receptor; AID 493084; hit rate 0.18% among 360,000; P34981; activation, % at 2 µM; TRHR cells, calcium flux fluo-8, FDSS agonist mode; note: 0% is about no effect
#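 Read-out: compound-evoked intracellular calcium rise in TRHR cells, fluo-8 dye, kinetic FDSS fluorescence at 1 s/cycle following a 10-cycle baseline. Cells cultured overnight before dye loading (30 min–1.5 h, RT).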
# D1 ag: agonists of human D1 dopamine receptor | P21728 | HEK293 T-REx D1 cells, calcium flux, agonist mode | activation, % at 2 µM | hit rate 1% among 360,000 | AID 504660; note: 0% is about no effect
#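 Tetracycline-induced HEK293 TREx D1 cells, force-coupled to calcium signalling, were dye-loaded with a no-wash calcium kit. Compound was pin-added after a 10 s baseline. Fluorescence was read kinetically at 1 cycle/s for 180 s, with calcium rises flagged as agonism.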
# D1 potentiator: enhances dopamine response at the human D1 receptor. HEK293 TREx D1 cells, calcium flux, dopamine EC20 potentiation. potentiation, % at 10 µM. hit rate 0.036% among 360,000. AID 504651; in the data active = potentiation above about 30%; note: 0% is about no effect
# Numbers without * were called inactive; / = no result shown; ! = a repeat was not active. Cut-off read from the data, not from the text of the source, unless noted: active = activation above about 30%; inactive = the rest.
SMILES,TRHR PAM,D1 antag,TRHR ag,D1 ag,D1 potentiator
CCOC(=O)c1ccc(NC(=O)c2oc(=O)c3ccccc3c2-c2ccccc2)cc1,20,-48*,1,5,0
Cc1ccccc1-c1nc(CNC(=O)Nc2ccccc2)c(C)o1,0,-18,0,2,0
COc1cccc(Nc2nc3ccc(OC)cc3s2)c1,13,17,0,-1,1
CC1(C)CC(=O)C2=C(C1)c1c(ccc3ccccc13)NC2c1ccco1 (stereo unspecified),-3,-11,-1,-1,30*
C/C(=N/NC(=O)c1ccc(Br)o1)c1cccs1,-2,-5,0,0,-2
O=C(CC1SC(=O)N(c2ccccc2)C1=O)Nc1ccccc1 (stereo unspecified),-5,-6,0,3,-2
Cc1ccc(CNC(=O)c2cc(=O)c3ccccc3o2)cc1,-2,-35*,-1,16,/
COc1cccc(CNC(=O)CSc2n[nH]c(-c3ccccc3Cl)n2)c1OC,-11,-4,-1,3,-3
Cc1nnsc1C(=O)N/N=C/c1ccccc1,5,-4,-1,7,-4
S=C(Nc1ccc(Nc2ccccc2)cc1)NN1CCOCC1,9,7,0,2,0
O=C(CSc1nnc(-c2ccccc2)c(-c2ccccc2)n1)Nc1ccccc1Cl,-4,12,0,6,-1
CCCCc1nc2ccccc2c(NC(=O)CNC(C)(C)C)c1CCC,1,-5,0,3,-5
CC1=C([N+](=O)[O-])C(c2ccccc2)NC(=O)N1 (stereo unspecified),-7,-33*,0,0,1
Cc1cc(Cl)ccc1C(=O)C1CCCN(C(=O)CN2CCOC2=O)C1 (stereo unspecified),1,6,0,6,-3
COc1ccccc1CCN1CCCC(CN(C)C(=O)c2ccco2)C1 (stereo unspecified),0,-50*,1,2,-22
O=[N+]([O-])c1ccc(N/N=C/c2cccc(O)c2O)cc1,2,-17,5,8,1
COCCN1CCn2c(nc3cc(NC(C)=O)ccc32)C1,5,-1,1,1,-4
COc1cccc(/C=N/N2C(=O)CSC2=S)c1O,2,-13,0,2,-14
CCN(CC)S(=O)(=O)c1ccc2c(c1)nc(CN(C)C(=O)Nc1cccc(Cl)c1)n2C,-1,10,1,0,0
Cc1cccc(N(Cc2ccccc2)C(=O)C2CCN(C(=O)c3ccccc3C)CC2)c1,8,-3,0,2,/
CC1(C)CC(N=c2cc(-c3ccccc3)oc3ccc(Cl)cc23)CC(C)(C)N1,-3,-69*,0,67*,-11
O=S(=O)(c1ccc(NC(=S)N2CCN(c3ccccc3F)CC2)cc1)N1CCOCC1,2,-31*,-1,11,-12
C/C(=C\c1ccccc1)CN1CCN(c2ccccc2)CC1,1,-38*,0,1,-8
CC(C)n1cc(/C=C2/NC(=O)N(c3cccc(Cl)c3)C2=O)c2ccccc21,-3,-53*,1,0,-10
O=C(Nc1ccc(F)cc1)N1CCN(CCc2ccccc2)CC1,2,/,0,1,-4
SMILES,TRHR PAM,D1 antag,TRHR ag,D1 ag,D1 potentiator
COC(=O)c1ccc2c(c1)C(=O)/C(=C/c1ccc(O)cc1)O2,-6,2,31*,88*,-4
Cc1[nH]cnc1CSCc1ccc(Cl)cc1,13,-4,0,36*,-9
Cc1ccc(Cl)cc1NC(=O)Nc1cccs1,-3,-63*,1,24,-9
CC(C)NC(=O)CSc1ccccc1C(=O)N1CCN(S(=O)(=O)Cc2ccccc2)CC1,-3,-7,0,1,7
COc1ccccc1-c1noc(CCC(=O)NC2CCCCC2)n1,-4,-19,-1,0,9
COc1ccc(S(=O)(=O)n2c(C)nc3ccccc32)cc1C,-5,-75*,0,7,-2
CCC(=O)Nc1cccc(NC(=O)CSc2nc3c(c(=O)n(C)c(=O)n3C)n2C)c1,2,3,1,4,-6
CC1=C(c2ccc(C)c(C)c2)S(=O)(=O)N=C1N1CCC(C(=O)NC(C)Cc2ccco2)CC1 (stereo unspecified),23,-32*,0,0,-2
CS(=O)(=O)c1ccc(C(=O)OCC(=O)NC(=O)C2CCCCC2)cc1[N+](=O)[O-],18,-33*,0,7,-4
COc1ccccc1CNC(=O)CCC1N=C2c3ccccc3N=C(SCC(=O)NCCc3ccc(OC)c(OC)c3)N2C1=O (stereo unspecified),-5,10,0,0,-1
O=C(NCc1ccco1)c1ccc2c(c1)N(Cc1ccccc1)C(=O)CS2=O (stereo unspecified),1,-6,1,1,-7
COC(=O)c1ccc(CNCC(O)COc2ccc(-c3ccccc3)cc2)cc1 (stereo unspecified),5,13,2,11,7
O=C(OCn1ncc(Cl)c(Cl)c1=O)c1cccc(C(F)(F)F)c1,2,-36*,0,17,-9
COc1cccc(CNC(=O)CCc2cn(Cc3ccccc3Cl)c3ccccc23)c1,4,-9,-1,33*,1
COCCN(Cc1nc2ccccc2c(=O)[nH]1)C(=O)c1cccc(S(=O)(=O)N2CCCC2)c1,2,-55*,0,2,0
CCCCCCCCCCOC(=O)Cn1c(COc2ccccc2)[n+](C)c2ccccc21,-1,-42*,1,124*,-10
CCn1c(-c2c(Cl)c(C)nn2C)n[nH]c1=S,4,48,0,39*,-1
Cc1ccc(N2CCN(S(=O)(=O)c3ccc(F)c(C)c3)CC2)c(C)c1,2,-21,1,1,-12
Cc1ccc(C(=O)NNC(=O)C2CCN(Cc3ccccc3)CC2)cc1,6,10,0,2,0
O=C1CC(NS(=O)(=O)c2ccccc2F)CN1c1ccc2c(c1)OCCO2 (stereo unspecified),5,-16,0,2,2
CC(NC(=O)c1ccc(=O)oc1)c1ccccc1 (stereo unspecified),4,-34*,0,1,-8
O=C1c2cccc3c([N+](=O)[O-])ccc(c23)C(=O)N1c1ccccn1,4,-42*,-1,4,-11
CC(=O)Nc1ccc(CC(=O)O)cc1,-3,-4,0,47*,0
CCn1c(C)c(C)c2cc(C(=O)NCc3ccc(N(C)C)cc3)ccc21,-1,-3,0,4,-5
Cc1ccc(CS(=O)(=O)Cc2ccc(C(=O)NCc3cccnc3)o2)cc1,-2,-33*,0,0,-1
O=C(NCc1ccccc1)c1onc(CSc2ccc(Cl)cc2)c1C(=O)NCC1CC1,-3,-14,1,6,-4
